# According to ChEMBL document CHEMBL3988442, “University of Dundee, Small-Polar-MMV Screening Library” (2021):
# In all, about 48,000 compounds went through this assay and about 13,000 (27%) showed an effect of 50% or more. The list shows a part of the results.
# Tested on: Wolbachia pipientis
# Assay: Anti-Wolbachia Cell-Based Screen
# Assay type: functional
# Parameters: scale not given: in the data most compounds retested in dose-response had high values
# Settings: 5 µM
row,SMILES,Percent Effect [%]
1,COc1cccc(CN2CCC3(CC2)CCN(C(=O)[C@@H]2CCCO2)C3)c1.O=C(O)C(F)(F)F,105.3
2,O=C(CCN1CCOC(CNc2cccnn2)C1)NC1CCCCC1 (stereo not given),89.48
3,FC(F)(F)c1c[nH]c(C2CCN(c3ncccn3)CC2)n1,-5.698
4,CCOc1cc(C(=O)N2CCCC(c3noc(C)n3)C2)ccn1 (stereo not given),-8.742
5,CC(C)c1nnc(N2C[C@@H](CN(C)CCO)[C@@H](CO)C2)s1,-2.617
6,Cc1cc(CN2CCC=C(CN(C)C(=O)c3ccco3)C2)no1,-5.355
7,Cc1cccc2c1nc1n2[C@@H](CNC(=O)C2CCOCC2)COC1,-17.69
8,O=C(Nc1ccc(-n2cccn2)cc1)N1C[C@H](O)[C@@H](N2CCOCC2)C1,1.189
9,COCCN(Cc1nc2c(cnn2C)c(=O)[nH]1)Cc1ccco1,0.2947
10,Cc1cc(CS(=O)(=O)N(C)C(C)c2ccc(Cl)cc2)on1 (stereo not given),1.246
11,O=C(O)C1(Cc2ccccc2Cl)CCN(c2ncccc2F)CC1,-2.228
12,COc1cc(CNC(=O)c2c(C)noc2C(C)C)ccn1,8.071
13,O=C(Cc1cccs1)N1C[C@@H]2CC[C@H](C1)N(Cc1ccccn1)C2=O,15.92
14,COCC(NC(=O)c1cc(NC(C)=O)ccc1Cl)c1ccccn1 (stereo not given),-0.4749
15,Cn1c(CO[C@H]2CN(S(C)(=O)=O)C[C@H]2F)nc2ccccc21,0.03029
16,CCc1ncc2c(n1)CN(c1nccc(C3CCCC3)n1)C2,14.73
17,CC(C)C(=O)Nc1cccc(CNC(=O)CSCc2ccccn2)c1,119.7
18,CCc1noc(C(C)N2CCC(NS(=O)(=O)c3cccs3)CC2)n1 (stereo not given),-6.324
19,CNC(=O)CN1CCOCC2(C1)CN(Cc1csnn1)CCO2 (stereo not given),-63.88
20,Cc1cccc(C)c1OC1CN(Cc2cnn(C)c2)C1,-10.44
21,CC(C)Nc1nc2c(c(NC3CC3)n1)CN(C(=O)c1ccncc1)CC2,1.63
22,OCc1cn(CC2CCN(C3CCSC3)CC2)nn1 (stereo not given),-25.36
23,COc1ccc2nc(C[C@@H]3C[C@@H](C(C)C)[C@H](CN(C)C)C=C3C)[nH]c2n1,-3.892
24,Cc1nc(CNC(=O)NC2CCN(c3ncccc3Cl)C2)no1 (stereo not given),-5.791

row,SMILES,Percent Effect [%]
1,Cc1oc(C)c(C(=O)NCc2cccc(C(N)=O)c2)c1C,95.24
2,CC1=C(c2ccc(Cl)cc2)S(=O)(=O)N=C1N1CCc2ccccc21,182.9
3,Cc1cccc(C(=O)NCc2ccccc2)n1,112.9
4,Cc1ccnc(Cn2cc(-c3cccc(C(C)N(C)C)c3)nn2)c1 (stereo not given),12.93
5,CN(Cc1ccc(C(=O)O)cc1)C(=O)c1sccc1OC(F)F,7.137
6,Cc1nc(CNC(=O)NCCc2ccc(N(C)C)cc2)cs1,2.73
7,COc1ccccc1N(C)Cc1nc2c(cnn2C)c(=O)[nH]1,-7.278
8,CC(NS(=O)(=O)N(C)C(C)C)C(=O)N(C)C (stereo not given),-8.822
9,CC(C)(C(=O)N1CCC(CS(N)(=O)=O)CC1)c1ccccc1F,-25.38
10,CC(=O)N1CCC2(CCCN(Cc3ccc(Cl)c(C(F)(F)F)c3)C2)C1 (stereo not given),5.734
11,CSc1ccc(C(C)NC(=O)c2cc(C)on2)cc1 (stereo not given),-17.95
12,COc1cc(CC2CC(C(N)=O)=NO2)cc2c1OCO2 (stereo not given),107.2
13,c1cn(CC2CCOCC2)c(-c2cc(CN3CCCC3)cs2)n1,5.864
14,CC(C)N1CCC2(CC1)CC(=O)N(Cc1cc(F)cc(F)c1)C2,84.47
15,CNC(=O)CCc1cc(C2CCCCN2C)nc(C)n1 (stereo not given),129.2
16,Cc1nc(CN2CCN(C(=O)c3sccc3C3CC3)CC2)oc1C,120.2
17,Cc1nnc(NCc2cccc(OCC3CCCO3)c2)c(C#N)c1C (stereo not given),98.93
18,Cc1nc(CN(C)C2CCN(Cc3c(C)noc3C)C2)no1 (stereo not given),-3.836
19,NC(=O)c1cc(-n2cc(-c3cccc(C(=O)O)c3)cn2)cs1,-1.419
20,CCn1nc(CC(C)C)cc1C(=O)NCc1c(C)cc(C)nc1OC,140.7
21,O=C(NCCNS(=O)(=O)c1ccc2c(c1)CCCC2)c1ccoc1,1.057
22,Cc1ccc2cc(CNCCCN3CCOCC3)c(=O)[nH]c2c1,-6.489
23,Cc1ccc(C(=O)N2CCC[C@@H]2Cn2nnc3c(O)nc(C)nc32)cc1,116
24,Cc1nc(C)n(CC2CCCN(CCC(=O)NC3CCCC3)C2)n1 (stereo not given),114.2

row,SMILES,Percent Effect [%]
1,Fc1cnc(N2CCCn3c(nnc3Cn3ccnc3)C2)nc1.O=C(O)C(F)(F)F,-11.56
2,OC1CCCOC12CCN(CCCOc1ccccc1F)CC2 (stereo not given),114.2
3,CC(NC(=O)NCCCO)c1ccc2c(c1)OCCO2 (stereo not given),6.207
4,CC(=O)N1CCC(NC(=O)c2cc(S(N)(=O)=O)ccc2C)CC1,120.7
5,CO[C@H]1CCN(Cc2nccs2)C[C@@H]1Cc1ccccc1,1.604
6,Cc1ccc(NCCNC(=O)C2Cc3cc(C)c(C)cc3O2)nn1 (stereo not given),-19.52
7,CSCC(C)(O)CNC(=O)c1cc(F)ccc1Br (stereo not given),-2.784
8,CN(C)c1cccc(C2CCN(C3COCC3O)CC2)n1 (stereo not given),145.5
9,CC(=O)Nn1ccc2c(nnc3c(-c4ccccc4)cnn32)c1=O,95.62
10,Cc1ccc(S(=O)(=O)N2CC(C)Oc3ncccc32)c(C)c1 (stereo not given),-17.54
11,Cc1nn(C)c2nc(N(C)CCN(C)C3CCCC3)sc12,-5.269
12,CC(Oc1ccccc1C(F)(F)F)C(=O)NCC(=O)N1CCCC1 (stereo not given),-9.214
13,CNC(=O)[C@@H]1C[C@@H](N)CN1Cc1ccc2cccc(OC)c2n1,-0.1513
14,CN(C)C1(C(=O)NC2CCC(Oc3ccccc3C#N)CC2)CCC1 (stereo not given),-18.62
15,Cc1ccc(C)c(NC(=O)N(C)Cc2cnn(C)c2)c1,5.925
16,Cc1cncc(C(=O)N2Cc3ccccc3C3(CCN(C)CC3)C2)c1,-5.03
17,Cn1nc2c(cc1=O)CN(CC1CCCCO1)CC2 (stereo not given),1.26
18,Cc1oc(C)c(C(=O)NS(=O)(=O)c2ccc3c(c2)OCCCO3)c1C,0.6682
19,CCN1CCC(N2C[C@H]3OC(=O)N(CCc4cccc(Cl)c4)[C@H]3C2)CC1,-15.6
20,COc1ccc(CNC2CCc3ncnn3C2)cc1OCC1CC1 (stereo not given),83.43
21,Cc1nnc(CN(C)Cc2nc3c(s2)CCCC3)o1,-39.73
22,Cc1ncsc1C(=O)N1CCCC(c2noc(C(C)C)n2)C1 (stereo not given),-0.9065
